Compounds without any hit were thinned out: in the full panel of roughly 83,000, 20% have a hit.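 Single-dose data. Exposure time 48 hours. Values below 10 considered active.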 Unmarked numbers belong to inactive results. Activity calls are given as the source filed them.
These compounds were tested on OVCAR-4 ovarian (assay: NCI-60 one-dose screen, 48 h (100 = growth as untreated, 0 = no growth, -100 = all killed)). Conditions: 10 µM unless noted.

Row | Compound | growth
1 | Nc1ccc(F)c(Cl)c1F | 112%
2 | COc1ccc(Br)c2c1C(=O)CC2 | 107%
3 | Oc1cccnc1CN1CCCC1 | 108%
4 | NC(CO)(CO)c1ccccc1 | 104%
5 | CC(c1ccccc1)N1C(=O)CSC1=S (configuration not stated) | 29.7%
6 | CN1CCN(C(=S)S)CC1 | 127%
7 | Nc1ncnc(Nc2ccccc2)n1 | 109%
8 | O=c1cc(C(F)(F)F)[nH]c(=S)[nH]1 | 107%
9 | CCOC(=O)c1c(C)[nH]c(C)c1C=O | 107%
10 | CCOP(=O)(NC(c1ccccc1)c1ccccc1)OCC | 106%
11 | CC(C)(C)[Si](C)(C)OCC1OC(n2cnc3c(N)ncnc32)CC1OS(C)(=O)=O (configuration not stated) | 108%
12 | Nc1nc(Cl)cc(Cl)n1 | 112%
13 | C=C(C)COc1ccc(C(C)(C)C)cc1 | 103%
14 | Nc1ccc2c(c1)Cc1cc(N)c(N)cc1-2 | 105%
15 | Clc1ccc(C(SCc2ccccc2)SCc2ccccc2)cc1 | 89%
16 | O=[N+]([O-])c1ccc(-c2nc(N(CCO)CCO)c3ccccc3n2)o1 | -25.7% (active)
17 | CCNC(=O)OCCc1c2ccccc2nc2ccccc12 | 98.1%
18 | C=C(OC(C)=O)c1ccccc1 | 115%
19 | O=C(OCc1ccccc1)n1nnc2ccccc21 | 92.3%
20 | CCOC(=O)/C(C#N)=C\c1c[nH]c2ccccc12 | 86.8%
21 | Nc1cc2ccccc2c(O)c1O | -97.7% (active)
22 | NC(CSSCC(N)C(=O)O)C(=O)O (configuration not stated) | 35.4%

— PubChem BioAssay (NCI)
